Most compounds without a hit are left out; they make up all but 3.7% or so of the library.
AF4-AF9 inh: inhibitors of human MLL-AF4/AF9 interaction | inhibition, % at 10 µM | 350,000 compounds, 0.47% hits | P42568 | AlphaScreen, biotin-AF4 peptide binding to FLAG-AF9;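 active means every replicate reaching a set inhibition limit, whatever the replicate mean, cut at about 25% in these data; inconclusive means mean inhibition reaches that limit but some replicates miss it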;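 further: 0% = plate neutral control median and 100% = total signal loss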
Target sequence (P42568 whole entry, looked up): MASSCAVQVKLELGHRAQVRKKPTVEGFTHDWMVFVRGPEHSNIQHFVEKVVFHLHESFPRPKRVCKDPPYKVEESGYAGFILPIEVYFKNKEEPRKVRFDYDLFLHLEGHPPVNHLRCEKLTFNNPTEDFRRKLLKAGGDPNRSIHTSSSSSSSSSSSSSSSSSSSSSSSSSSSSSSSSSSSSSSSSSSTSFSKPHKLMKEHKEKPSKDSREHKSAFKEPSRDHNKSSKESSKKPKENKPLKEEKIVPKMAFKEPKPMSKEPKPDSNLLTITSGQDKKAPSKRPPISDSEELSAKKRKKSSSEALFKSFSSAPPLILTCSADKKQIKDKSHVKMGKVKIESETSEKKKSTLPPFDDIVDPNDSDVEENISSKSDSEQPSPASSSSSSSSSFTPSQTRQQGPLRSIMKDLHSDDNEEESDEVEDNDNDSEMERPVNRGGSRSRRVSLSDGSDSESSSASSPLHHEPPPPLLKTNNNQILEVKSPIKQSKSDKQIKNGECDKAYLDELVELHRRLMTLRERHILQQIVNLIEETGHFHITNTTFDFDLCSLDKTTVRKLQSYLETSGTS
Wnt bcat act: activates Wnt/beta-catenin signaling in a reporter cell assay | activator, plate reader | activation, % at 9.35 µM | 300,000 compounds, 1.2% hits; in the data active means activation above about 30%, passing the limit was not always enough; inconclusive means no clear call, values can overlap the other calls;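 further: 0% = neutral control wells and 100% = positive control wells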
MITF TRPM1 HTS: MITF TRPM1 promoter activation in melanoma cells; AID 588334; 300,000 compounds, 0.75% hits; SK-MEL-5 TRPM1-promoter luciferase, 24 h; % of positive control, neutral wells = 0; activation, % at 12.5 µM;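 active means mean activation of at least 80% with every replicate also reaching 80%; inconclusive means mean reaches 80% but some replicate falls short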;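 further: 0% = neutral control wells and 100% = parthenolide positive control wells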
Ecoli rRNA inh: inhibits bacterial ribosomal RNA function over humanized ribosomes; E. coli WT GFP vs humanized-ribosome RFP mutants, fluorescence, 24 h; active compounds read low; DMSO median 0, no signal -100; GFP signal change (wild-type ribosome), % (no concentration beside the values); 350,000 compounds, 1.6% hits; AID 720706;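 active means significant combined selectivity score with lowered wild-type GFP, culture density cut under 30%, mutant RFP and density less affected; inactive means any of these conditions unmet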
esBAF inh: blocks esBAF chromatin remodeling in mouse ES cells | Bmi1-luciferase knock-in reporter, 24 h; 100% = twice the neutral-well signal | reporter increase, % at 12.5 µM | 350,000 compounds, 2% hits | AID 602393; in the data active means activation above about 40%; inconclusive means no clear call, values can overlap the other calls;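 further: 0% = median of the plate's neutral control wells and 100% = double that signal; a rise in the Bmi1 reporter signal indicates esBAF inhibition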
* marks the source's active call; other numbers are inactive results; ? = inconclusive; . = not tested or not shown.

SMILES | AF4-AF9 inh | Wnt bcat act | MITF TRPM1 HTS | Ecoli rRNA inh | esBAF inh
CCCCc1cc(=O)oc2cc(C)cc(OCC(=O)N3CCC(C(=O)O)(c4ccccc4)CC3)c12 | -0.7 | 3.2 | . | -12.6* | 2.5
Cc1cc(C(=O)COC(=O)Cc2c(F)cccc2Cl)c(C)n1C | -1.8 | 11.0 | . | . | 78.4*
COc1ccc(NC(=O)c2cc(C(C)C)on2)c(OC)c1 | -4.2 | 12.7 | 43.2 | -16.4 | 50.5*
Cc1cc(C=C2C(=O)c3ccccc3C2=O)c(C)n1C | . | 62.9* | 7.8 | . | -8.0
COc1ccc(NC(=O)N(C)C[C@H]2OCc3ccccc3-c3ccccc3C(=O)N([C@H](C)CO)C[C@H]2C)c(OC)c1 | . | . | . | 0.6 | .
COc1cc(CC(=O)NCC2COc3ccccc3O2)cc(OC)c1OC (stereo not drawn) | -1.1 | -0.7 | -1.8 | 9.8 | .
Cc1ccc(SCCN2CCN(CCc3ccccc3)CCC2=O)cc1 | -0.6 | 1.2 | 3.8 | -51.8 | 4.0
C[C@@H]1CN([C@@H](C)CO)S(=O)(=O)c2ccc(C#C[C@@H](C)O)cc2O[C@H]1CN(C)C(=O)CN(C)C | -1.0 | . | . | 0.1 | 1.9
COc1cccc(C(=O)Nc2cc3c(cc2Cl)OCCCO3)c1 | . | 37.9* | 75.1 | . | .
Cc1cc(NC(=O)c2ccccc2)n(-c2ccccc2)n1 | -1.1 | -1.2 | -17.5 | . | .
C[C@@H]1CN([C@H](C)CO)C(=O)c2cc(NC(=O)Nc3cccc4ccccc34)ccc2O[C@@H](C)CCCCO[C@H]1CN(C)C | . | . | . | . | -7.7
CC(=O)Nc1nc2ccc(Br)cc2s1 | . | . | 24.0 | . | 62.2*
C[C@H](CO)N1C[C@H](C)[C@H](CN(C)CC2CCCCC2)Oc2ccc(NS(=O)(=O)c3cn(C)cn3)cc2CC1=O | -2.4 | . | . | 3.1 | -3.6
O=c1sc(/C=N/Nc2ccccc2)c(Cl)n1Cc1ccccc1 | 1.6 | 46.4* | 56.4 | 4.8 | .
COC(=O)CN1C(=O)[C@H]2[C@@H](c3ccc(C)o3)N3C(=O)CN(Cc4ccccc4)C(=O)[C@@]3(C)[C@H]2C1=O | -3.7 | -6.2 | -1.4 | . | 2.7
C[C@@H]1CN([C@H](C)CO)C(=O)c2cc(NC(=O)Nc3ccc4c(c3)OCO4)ccc2O[C@@H](C)CCCCO[C@H]1CN(C)Cc1ccc2c(c1)OCO2 | 38.7* | . | . | -17.1 | -3.7
CCOC(=O)CNC(=S)N(Cc1ccccc1)Cc1ccccc1F | -2.4 | -2.0 | 6.9 | -33.8* | .
O=S(=O)(Nc1ccc(-c2nc3cccnc3s2)cc1)c1cc(F)ccc1F | -6.7 | -0.6 | -3.4 | -20.5* | 17.0
O=C(CSc1nccn(-c2ccc(Br)cc2)c1=O)Nc1ccccc1F | -7.1 | 1.8 | 8.0 | -2.8 | .
C=CCOc1cccc(/C=N/NC(=O)CC(=O)NC2CCCCC2)c1 | -1.4 | 1.2 | 4.6 | . | .
O=C(c1cc(COc2ccc(F)cc2Cl)on1)N1CCC(c2ccncc2)CC1 | -0.4 | -1.0 | -4.1 | -39.5 | .
C[C@@H]1CCCCO[C@@H](CN(C)C(=O)c2ccccc2)[C@H](C)CN([C@@H](C)CO)C(=O)c2cc(NC(=O)c3ccccc3)ccc2O1 | 1.2 | . | . | -21.1* | .
Oc1ccc(-c2csc(Nc3ncccn3)n2)c(O)c1 | -0.3 | 94.1* | 103.7* | -10.4 | 82.4*
Cc1ccc(Oc2coc3cc(O)ccc3c2=O)cc1 | 1.0 | 5.3 | 30.9 | -24.0* | 30.1
CCCOc1ccc(-c2nc(N3CCN(C)CC3)c3ccccc3n2)cc1 | 9.5 | 46.0* | 124.5* | -59.2 | 21.7
SMILES | AF4-AF9 inh | Wnt bcat act | MITF TRPM1 HTS | Ecoli rRNA inh | esBAF inh
Cc1cc(C)c(NC(=O)CN(C)C(=O)c2ccc(OCc3ccccc3)cc2)c(C)c1 | 3.0 | 23.5 | 56.7 | 8.2 | 32.1
COC(=O)N/N=C/c1cn(Cc2ccc(Cl)cc2Cl)c2ccccc12 | 9.8 | -0.9 | -13.1 | -27.9* | .
C=C1CCN([C@H](C(=O)NCc2ccc(OC)cc2)C(C)C)S(=O)(=O)c2ccccc21 | 3.3 | -0.3 | -2.8 | -7.1 | -1.2
COc1ccccc1NS(=O)(=O)c1cc(NC(=O)CCNC(C)=O)ccc1C | -1.8 | -1.7 | 9.7 | 13.6 | -10.1
c1csc(-c2nnc(-c3ccc(N4CCOCC4)cc3)o2)c1 | . | . | 16.7 | . | -25.6
COc1ccc2nc(NC(=O)Nc3cccc4ccccc34)sc2c1 | 4.1 | 6.9 | 78.6 | -23.2* | .
CN(C)/C=N/c1nc(-c2ccc3c(c2)OCO3)cs1 | 2.1 | 70.9* | 76.1 | 1.8 | 22.2
CCN(C[C@H]1N[C@@](Cc2ccccc2)(C(=O)OC)[C@H]2C(=O)N(Cc3ccccc3)C(=O)[C@@H]12)S(=O)(=O)c1ccc(OC(F)(F)F)cc1 | -0.1 | -1.9 | -7.6 | -1.7 | -6.1
CCOc1cccc(C(=O)NC(=S)Nc2ccccc2)c1 | 3.0 | 5.0 | 92.9* | . | .
CCOc1ccc(NC(=O)C2CCN(C(=O)NC3CCCCC3)CC2)cc1 | . | -1.8 | -2.6 | . | .
Cc1cc(C)n2nc(-c3cccc(Br)c3)cc2n1 | -3.0 | -3.9 | 12.2 | -5.2 | ?
COc1ccccc1-c1noc(-c2ccccc2)n1 | . | . | 33.0 | . | .
CC(=O)c1ccc(NC(=O)c2ccc3nc(C)sc3c2)cc1 | 2.5 | -3.3 | . | 2.1 | 48.8*
CC(=O)Nc1cccc(-c2csc(Nc3ncccn3)n2)c1 | -1.6 | 44.1* | . | 7.9 | .
CCC(C)c1ccccc1NC(=O)C(C)N(C)Cc1cccc(OC)c1 (stereo not drawn) | -1.4 | -0.7 | 8.9 | -38.9 | .
CC(NC(=S)Nc1ccccc1Cl)C(c1cccs1)N1CCCC1 (stereo not drawn) | 0.6 | 8.0 | -9.1 | 9.9 | -8.4
CC1(C(=O)NS(=O)(=O)c2ccc(Cl)cc2)CCN1C(=O)c1cccc(F)c1 (stereo not drawn) | -3.1 | -0.7 | . | 2.6 | -4.5
CCc1ccc(S(=O)(=O)Nc2ccc(-c3nc4cccnc4s3)cc2)s1 | ? | -0.6 | 17.3 | -5.9 | 38.6
O=C(c1ccc(C#CC2(O)CCCCC2)cc1)N1CCOCC1 | . | . | . | . | 5.6
CC(C)(C)c1ccc(CC(=O)N2CCC2(C)C(=O)NS(=O)(=O)c2cccc(C#N)c2)cc1 (stereo not drawn) | -1.9 | -0.3 | . | 4.4 | -3.1
COc1ccc(C2SCCN2S(=O)(=O)c2ccc(NC(C)=O)cc2)cc1OC (stereo not drawn) | 1.6 | -3.2 | -5.3 | -7.1 | -2.8
O=C(O)/C=C/C(=O)Nc1ccc(Cl)cc1C(=O)c1ccccc1 | -4.9 | 1.5 | . | -23.1* | .
O=C(Nc1ccc2c(c1)oc1ccc(S(=O)(=O)N3CCCC3)cc12)C1CC1 | . | . | -5.3 | . | 10.3
CC(C)NC(=O)Nc1ccc2c(c1)C(=O)N([C@@H](C)CO)C[C@H](C)[C@H](CN(C)C(=O)c1ccncc1)OCCCC[C@@H](C)O2 | 9.6 | . | . | 3.3 | .
CCOC(=O)N1CCC(N2CCCC(C(=O)c3cc(F)ccc3OC)C2)CC1 (stereo not drawn) | -0.7 | 50.1* | -8.8 | -1.6 | .
SMILES | AF4-AF9 inh | Wnt bcat act | MITF TRPM1 HTS | Ecoli rRNA inh | esBAF inh
CCS(=O)(=O)N1Cc2ccccc2CC1C(=O)Nc1ccc(F)c(F)c1 (stereo not drawn) | -0.1 | 12.1 | 46.3 | -0.9 | 35.3
COc1ccc(N2CCN(C(=O)c3ccc(Br)cc3)CC2)c([N+](=O)[O-])c1 | 6.1 | -1.6 | -5.6 | -24.1* | .
O=C(C1CC1)N1CC[C@@H]2[C@@H](CO)Nc3ccc(Br)cc3[C@@H]21 | -0.9 | . | . | -0.6 | 2.2
CSc1ccccc1NC(=O)Nc1ccc(Cl)cc1 | . | -4.9 | 35.2 | . | 49.6*
O=c1oc2ccccc2cc1-c1nnc(NCc2ccco2)s1 | . | 72.0* | . | . | 3.4
C=CCNC(=S)N1CCC(C(=O)c2ccc(F)cc2)CC1 | -0.3 | 0.7 | -8.5 | 2.7 | 0.6

Screens: PubChem, Broad Institute
